# Screens from PubChem BioAssay.
# Rows were chosen to be rich in hits. Some 7.3% of all compounds tested hit in one or more screens of this group.
# FMDV antiviral – blocks foot and mouth disease virus; Potency, µM (highest dose often 57.9 µM), usual class: inhibitors; 410,000 compounds, 1.2% hits; AID 1159524; FMDV antiviral cell-based qHTS; calls by dose curve; tested in HEK293T cells; note: read-out not given here; nearly all actives have a fitted effect of over 45% in size
# AmpC inh detg – inhibitors of E. coli AmpC beta-lactamase with detergent; P00811; AmpC hydrolysis of nitrocefin, absorbance 480 nm, 0.01% Triton; Potency, µM (top dose mostly 114 µM), actives largely listed as inhibitors; 370,000 compounds, 0.041% hits; note: nearly all actives have a fitted effect of over 25% in size
# Target sequence (P00811 whole entry, looked up): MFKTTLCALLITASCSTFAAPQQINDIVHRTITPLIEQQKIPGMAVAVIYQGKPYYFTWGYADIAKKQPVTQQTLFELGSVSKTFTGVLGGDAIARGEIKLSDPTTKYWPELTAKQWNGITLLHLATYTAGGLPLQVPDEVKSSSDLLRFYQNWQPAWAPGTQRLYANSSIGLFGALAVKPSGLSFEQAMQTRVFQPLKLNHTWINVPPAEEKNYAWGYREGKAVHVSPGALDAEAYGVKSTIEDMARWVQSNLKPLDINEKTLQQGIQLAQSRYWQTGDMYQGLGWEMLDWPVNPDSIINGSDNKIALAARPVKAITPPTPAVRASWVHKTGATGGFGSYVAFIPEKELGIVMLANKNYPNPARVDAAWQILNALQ
#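 AmpC (5.3 nM in the dispensed reagent) in 20 mM phosphate pH 7.0 with 0.01% (detergent screen) or 0.0001% Triton X-100 was preincubated with compounds for 15 min at room temperature. Nitrocefin was then added from an 800 uM solution, and hydrolysis was followed at 480 nm.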
# HCV inhibitor – blocks hepatitis C virus | Huh7.5.1 HCVcc-Cre infection, luciferase reporter, 44 h | 340,000 compounds, 3.4% hits | AID 651820 | Potency, µM (top dose mostly 41.8 µM), hits mostly inhibitors
#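 Infectious HCVcc-Cre (~0.5 moi) was added to cells just after compound, with cells seeded 4 h earlier at 1,000 per well. Luciferase activity after 44 h culture reported infection; substrate was incubated 15 min at room temperature before reading.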
# AmpC no deterg – blocks E. coli AmpC beta-lactamase in detergent-free assay. P00811. AmpC nitrocefin hydrolysis, absorbance 480 nm, 0.0001% Triton. Potency, µM (titrated, usually from 57.1 µM), most hits filed as inhibitors. 330,000 compounds, 0.52% hits. AID 485341; note: nearly all actives have a fitted effect of over 20% in size
#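 AmpC (5.3 nM in the dispensed reagent) in 20 mM phosphate pH 7.0 with 0.01% (detergent screen) or 0.0001% Triton X-100 was preincubated with compounds for 15 min at room temperature. Nitrocefin was then added from an 800 uM solution, and hydrolysis was followed at 480 nm.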
# HCMV inh – blocks human cytomegalovirus replication; HFF cells, HCMV-luciferase reporter, 72 h; stronger effect = lower value; activity change, negative = inhibition, % at 57.5 µM; 410,000 compounds, 4.5% hits; AID 1259415; in the data active = activity change below about -60%; inconclusive = no clear call, values can overlap the other calls; inactive = above about -39%
#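 After 16 h attachment at 37C, HFF cells received test compound and HCMV-luciferase (1 PFU/cell); reporter luminescence read 72 h later, data normalized against buffer-only and known inhibitor Salinomycin.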
# Numbers stand for hits; . = inactive; ? = inconclusive; / = no result given; [ ] = remark or other dose. Unless noted, calls come from the whole dose curve; as a rule, active = well fitted curve in the direction sought with a large enough effect; inconclusive = small, poorly fitted or top-dose-only effect, or another doubt; inactive = no such curve, though single readings can be large; an effect the other way counts as inactive or inconclusive.
SMILES,FMDV antiviral,AmpC inh detg,HCV inhibitor,AmpC no deterg,HCMV inh
Clc1ccc(-n2ncc3c(N4CCCCCC4)ncnc32)cc1,?,?,.,.,-79
COc1ccc2c(c1)OC(C)CN(CCNC(=O)C1CCOC1)C2 (centres undefined),.,/,/,/,/
O=c1[nH]c(=O)n(Cc2ccco2)c2c1C(C(F)(F)F)(C(F)(F)F)N=C(CCC1CCCCC1)N2,.,.,.,.,?
COc1cc2c(c(OC)c1OC)-c1ccc(OC)c(=O)cc1[C@@H](N(C)CC#CCO)CC2,.,.,.,.,?
Cc1ccc(S(=O)(=O)N(CC(=O)NCc2ccco2)C2CCCCC2)cc1,/,.,3.5µM,.,.
CCOC(=O)c1scc(-c2ccc(C)cc2)c1S(=O)(=O)Nc1cc(Cl)ccc1OC,.,.,/,/,.
Cn1c(=O)c2c(SCC(=O)Nc3ccc4c(c3)OCCO4)nc(CC(C)(C)C)nc2n(C)c1=O,.,?,.,?,-64.0
O=C(Nc1nc(-c2ccccn2)cs1)c1cc(Cl)ccc1[N+](=O)[O-],.,?,10µM,.,-99
C/C(=N\NC(=O)c1nnn(-c2nonc2N)c1-c1ccccc1)c1ccccc1O,.,?,6.3µM,.,-89
O=C(CNS(=O)(=O)c1ccccc1)OCC(=O)c1ccccc1Cl,.,.,.,.,.
CCc1nnc(NC(=O)C(=O)c2cc(C)n(-c3ccccc3)c2C)s1,?,.,/,/,?
COP(=O)(OC)C(=NNS(=O)(=O)c1ccc(C)cc1)c1ccccc1,.,/,/,/,.
O=C(/C=C/c1cccc(C(F)(F)F)c1)NNC(=O)c1ccncc1,.,.,?,.,-76
CCCc1ccc(/C=C2\C(=O)c3ccccc3C(O)=C2C(=O)OCC)cc1,/,?,.,18µM,/
CC1CCN(C2=NC(=O)/C(=C/c3cn(-c4ccccc4)nc3-c3cccc(S(=O)(=O)N(C)C)c3)S2)CC1,.,.,?,.,-62
O=C(Nc1nc(-c2ccccc2)cs1)C1COc2ccccc2O1 (centres undefined),.,?,.,.,.
CN1CCc2c(sc(NC(=O)Cc3ccccc3)c2C(N)=O)C1,.,.,.,.,.
COc1ccc(NC(=O)C#Cc2ccccc2)cc1OC,.,.,?,.,-88
Cc1cc(C(C)(C)C)ccc1OCCCCN1CCCC1,.,.,22µM,.,.
CC1=C(C(=O)N(C(C)C)C(C)C)CC(CC(=O)NC(c2ccccc2)c2ccccc2)C(=O)N1CCC1=CCCCC1 (centres undefined),?,/,/,/,-110
CCn1c(=O)cc(OCC(=O)N2CCCCCC2)c2ccccc21,.,?,.,.,.
c1ccc(OCCSc2nc3ccccc3[nH]2)cc1,.,.,.,.,.
COc1ccc(Cl)cc1NC(=O)CN1c2ccccc2S(=O)(=O)c2ccccc21,.,.,/,/,.
O=C(OCC(=O)N1CCN(S(=O)(=O)c2ccc(Cl)cc2)CC1)c1cccc(OC(F)F)c1,?,.,.,.,.
Cc1ccccc1C(=O)Nc1cccc(NC(=O)Cn2cnc3c(=O)n(C)c(=O)n(C)c32)c1,.,.,?,.,-64
SMILES,FMDV antiviral,AmpC inh detg,HCV inhibitor,AmpC no deterg,HCMV inh
CCN(CC)S(=O)(=O)c1cc(NC(=O)CCCOc2ccc(C(C)=O)cc2)ccc1C,16µM,.,10µM,.,.
CCCC(C)(C)C(=O)N1CCC1(C)C(=O)NS(=O)(=O)c1ccc(Cl)cc1 (centres undefined),.,/,/,/,.
CC1CCN(C(=O)COC(=O)CNC(=O)C23CC4CC(CC(C4)C2)C3)CC1,.,.,.,.,.
Cc1cccc(CC(=O)Nc2cc(C)c3c(=O)oc4ccccc4c3n2)c1,.,?,?,.,.
Cc1ccccc1/C(N)=N/OC(=O)c1ccc(F)cc1,.,.,?,.[2.29 µM],-90
Cc1cccc(NC(=O)NNC(=O)c2cc3ccccc3cc2O)c1C,.,.,.,?,.
CCN1CCN(CCCNC(=O)c2ccc(/C=C3/Sc4ccccc4N(Cc4ccccc4F)C3=O)cc2)CC1,.,.,11.2µM,.,?
Cc1ccc(NC(=O)CSc2nc(N)cc(N)n2)cc1S(=O)(=O)N1CCOCC1,.,.,.,.,.
Cc1ccc2oc(-c3cc(NC(=O)Cc4ccccc4)ccc3Cl)nc2c1,.,.,/,/,.
CS(=O)(=O)c1ccc(Cl)c(NC(=O)CNC(=O)c2ccc3c(c2)OCO3)c1,.,/,.,.,-61
Oc1ccccc1CN1CCCN(Cc2ccccc2O)C1,.,.,8.9µM,/,.
S=C(NNc1ccc2ccccc2c1)NC1CCCCC1,.,.,.,?,-60
O=C(CCN1CCN(C(c2ccccc2)c2ccccc2)CC1)N/N=C/c1ccc(O)cc1,.,.,?,.,.
C=CCn1c(C)cc(C2=NNC(=NC(C)(C)C)SC2)c1C,?,?,?,.,-85
Cc1cnc(C)c(-c2cc(F)cc3c2OC(CNC(=O)CN2CCCC2)C3)n1 (centres undefined),.,/,/,/,/
Cc1ccc(CN2CC(C(=O)Nc3ccc(C)c(S(=O)(=O)N4CCCCC4)c3)CC2=O)cc1 (centres undefined),.,/,?,/,-66.1
Clc1ccccc1CNc1ncnc2c1c(-c1ccccc1)cn2-c1ccccc1,.,.,/,/,.
Cc1ccc(NC(=O)C(=O)c2c(-c3ccccc3)cc3ccccn23)cc1S(=O)(=O)N1CCOCC1,.,.,?,.,-75.9
CN(C)c1ccc(Nc2ncnc3sc4c(c23)CCCC4)cc1,?,.,/,/,-90
CCOc1ccccc1NC(=O)C(OC(=O)c1ccc(N(C)C)cc1)c1ccccc1 (centres undefined),.,?,11µM,.,.
O=C(c1ccc(N2CCC(NCCCn3ncc4ccccc43)CC2)cc1)N1CCc2ccccc2C1,.,/,/,/,/
CCOC(=O)c1ccc(NC(=S)N(CCCN2CCCC2)Cc2ccco2)cc1,.,.,10µM,.,.
O=C1NC(=O)N(c2cccc(Cl)c2)C(=O)/C1=C\c1ccc(Sc2nc3ccccc3[nH]2)o1,.,.,.,22µM,.
COc1ccc(S(=O)(=O)N2CCOCC2)cc1Br,.,.,.,.,.
Cc1cc(C(=O)NCc2nnc3n2CCN(Cc2ccc(F)cc2F)CC3)c(C)o1,.,/,/,/,/
Cc1cccc(C(=O)Nc2cccc3cccnc23)c1,.,.,.,.,.
CC(=O)N(/N=C1\Sc2ccccc2C1=O)c1ccc(C)cc1C,?,.,.,.,-85.6
